Assay outcomes deposited in PubChem BioAssay by Johns Hopkins Ion Channel Center.
KCNQ2 block: KCNQ2 (rat) channel inhibition; B-score at 10 µM; O88943; AID 2156; CHO-K1 KCNQ2, FluxOR thallium flux, 20 min; stronger effect = lower value; hit rate 1.1% among 310,000;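 active = fluorescence ratio B-score at most minus 3 library SDs, with starting brightness B-score within 2 library SDs, cut at about -5.5 in these data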
KCNQ2 pot: potentiators of rat KCNQ2 potassium channel; CHO-K1 KCNQ2, FluxOR thallium flux fluorescence; stronger effect = higher value; B-score at 10 µM; hit rate 0.54% among 310,000; O88943;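 active = fluorescence ratio B-score at least 3 SD of library B-scores, with initial fluorescence B-score within 3 of them, cut at about 5.3 in these data; same plate scores as AID 2156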;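 also: B-score of peak minus minimum over baseline fluorescence ratio after K+ and Tl+ stimulus; positive B-score means potentiation of KCNQ2 with more thallium influx and brighter signal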
KCNQ2 block conf: rat KCNQ2 channel inhibition, confirmatory screen; activity change, negative = inhibition, % at 10 µM; shares compounds with KCNQ2 block; KCNQ2-expressing cells, thallium flux; stronger effect = lower value; hit rate 57% among 1,000
KCNQ1 spec: selectivity of KCNQ2 inhibitors against human KCNQ1; shares compounds with KCNQ2 block; KCNQ1-expressing cells, FluxOR thallium flux fluorescence; stronger effect = lower value; activity change, negative = inhibition, % at 10 µM; hit rate 15% among 1,000; AID 493026;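 active = activity change at least 3 SD of negative controls below their mean in both duplicate wells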;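 also: CHO cells stably transfected with KCNQ1 and depolarized by potassium stimulus; peak minus minimum fluorescence over baseline after thallium addition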
CHO Tl ctr: counter-screen for KCNQ2 inhibitors: effect in parental CHO cells; shares compounds with KCNQ2 block; thallium flux counter-screen; stronger effect = lower value; activity change, % at 10 µM; hit rate 14% among 1,000; AID 493029
KCNQ2 patch conf: blocks rat KCNQ2 current in automated patch clamp. shares compounds with KCNQ2 block. KCNQ2-expressing cells. calls only at 10 µM. hit rate 49% among 550. AID 588531
Kir21 conf inh: confirmation of mouse Kir2.1 potassium channel inhibitors. shares compounds with KCNQ2 pot. Kir2.1-expressing cells, FluxOR thallium flux fluorescence; stronger effect = lower value. Tl flux remaining, % of negative control (stronger effect = lower value), % at 10 µM. hit rate 41% among 2,300. AID 2032;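 active = Primary-screen hit whose thallium flux fell at least 3 control SD below untreated wells in both duplicates, with normal baseline fluorescence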
HEK293 ctr: parental HEK293 activity in Kir2.1 inhibitor counter-screen; shares compounds with KCNQ2 pot; parental HEK293 cells, FluxOR thallium flux fluorescence; 0% = unstimulated blank wells; FluxOR signal as % of negative control (100 = no effect), % at 10 µM; AID 2105; hit rate 19% among 2,300;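 active = dye signal at least 3 control SD above or below untreated wells in both duplicates, raw fluorescence within 3, either direction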;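 also: percent is based on the flux ratio of peak minus minimum fluorescence over baseline F0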
CHO-K1 Tl ctr: alters thallium flux in parental CHO-K1 cells, KCNQ2 counter-screen | hit rate 43% among 1,200 | activity increase over 3SD of controls, % at 10 µM | FluxOR thallium flux fluorescence; zero = vehicle mean+3SD, 100% = vehicle-minus-blank window | shares compounds with KCNQ2 pot;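 active = signal rise of at least 3 SD above the untreated control mean, in both duplicate wells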;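 also: counter screen of KCNQ2 potentiator hits so any rise reflects channel-independent effects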
KCNQ1 pot spec: human KCNQ1 counter-target activity of KCNQ2 potentiators | shares compounds with KCNQ2 pot | CHO KCNQ1 stable, FluxOR thallium flux fluorescence; beyond 3SD, as % of vehicle-control signal | activation over 3SD threshold, % at 10 µM | hit rate 28% among 1,200 | AID 2283;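 active = fluorescence ratio rise of at least 3 SD of vehicle wells above their mean, in both replicate wells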
KCNQ2 pot confirm: confirmation of rat KCNQ2 potassium channel potentiators | CHO-KCNQ2 cells, FluxOR thallium flux fluorescence | shares compounds with KCNQ2 pot | hit rate 68% among 1,200 | AID 2287 | potentiation, less the hit threshold, % at 10 µM;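 active = fluorescence ratio rising 3 SD or more over the vehicle control mean in both replicates, plus primary screen hit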;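 also: peak minus minimum thallium fluorescence divided by baseline after K/Tl stimulus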
Kir2-1 sel: mouse Kir2.1 off-target activity of KCNQ2 potentiators | shares compounds with KCNQ2 pot | activity over 3SD threshold, % at 10 µM | HEK293 Kir2.1, FluxOR thallium flux fluorescence | AID 2345 | hit rate 2% among 1,200;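 active = fluorescence ratio rise of at least 3 SD above the vehicle-control mean, seen in both replicates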
KCNQ2 W236L MoA: potentiates the retigabine-insensitive rat KCNQ2 W236L mutant channel; CHO KCNQ2-W236L, automated patch clamp current; hit rate 10% among 940; current increase over 3SD of negative controls (%), stronger effect = higher value, % at 25 µM; AID 2558; shares compounds with KCNQ2 pot;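 active = current increase at least 3 SD of the untreated controls above them in both duplicate recordings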
Target sequence (O88943 whole entry W236L, looked up): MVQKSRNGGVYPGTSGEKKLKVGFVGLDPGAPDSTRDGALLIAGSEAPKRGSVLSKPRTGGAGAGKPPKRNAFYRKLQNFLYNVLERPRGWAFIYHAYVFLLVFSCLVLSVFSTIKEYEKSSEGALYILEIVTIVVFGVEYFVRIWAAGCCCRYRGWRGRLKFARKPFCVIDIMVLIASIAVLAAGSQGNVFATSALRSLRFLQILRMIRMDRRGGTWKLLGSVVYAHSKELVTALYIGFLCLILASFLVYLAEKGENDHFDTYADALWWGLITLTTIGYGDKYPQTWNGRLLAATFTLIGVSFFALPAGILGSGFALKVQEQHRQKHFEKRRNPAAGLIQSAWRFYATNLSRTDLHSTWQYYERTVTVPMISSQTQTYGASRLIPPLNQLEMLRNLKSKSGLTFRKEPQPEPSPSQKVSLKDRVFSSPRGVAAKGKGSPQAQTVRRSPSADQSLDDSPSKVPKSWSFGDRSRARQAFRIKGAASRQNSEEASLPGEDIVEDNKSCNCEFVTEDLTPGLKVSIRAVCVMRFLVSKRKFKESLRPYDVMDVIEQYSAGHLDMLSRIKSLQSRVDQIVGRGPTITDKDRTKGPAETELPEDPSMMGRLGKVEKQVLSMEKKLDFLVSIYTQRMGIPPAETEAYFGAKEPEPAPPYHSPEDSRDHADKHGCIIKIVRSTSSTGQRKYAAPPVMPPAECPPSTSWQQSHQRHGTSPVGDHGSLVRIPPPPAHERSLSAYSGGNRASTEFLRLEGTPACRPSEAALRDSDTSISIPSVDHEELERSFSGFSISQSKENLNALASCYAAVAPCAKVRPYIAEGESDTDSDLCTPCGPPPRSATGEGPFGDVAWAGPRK
Of the large screens only hits and unclear results are named; the others gave an inactive call (follow-up assays come after a bar, where shown). Compounds with a hit are over-represented: about 1.6% of the library has one in this group of screens. Unless noted, no rule for the calls is given here.

CCOCc1cn(CC(=O)c2ccc([N+](=O)[O-])cc2)c(C)nc1=N	none (no result: KCNQ2 pot) | Kir21 conf inh inactive | HEK293 ctr inactive
O=c1c2cnn(-c3ccccc3)c2nc(-c2cccs2)n1-c1ccc(Cl)cc1	none (no result: KCNQ2 pot)
CC1CCCCC1Nc1ncnc2sccc12 (stereo not given)	none
CCOC(=O)C1(Cc2cccc(OC)c2)CCCN(C(=O)c2cc(C)oc2C)C1 (stereo not given)	none (no result: KCNQ2 pot)
CC1=NN(C(N)=S)C(=O)C1N=Nc1cccc2ccccc12 (stereo not given)	none (no result: KCNQ2 pot)
COc1ccccc1CC(=O)N1CCC(CCC(=O)NC2CC2)CC1	none
Cc1ccc(CNc2nc3ccccc3n2C)cc1	none (no result: KCNQ2 pot) | Kir21 conf inh 36% | HEK293 ctr inactive
O=C(N/C=C/c1ccco1)Nc1cccc(Cl)c1	KCNQ2 pot 14 | Kir21 conf inh inactive | HEK293 ctr inactive | CHO-K1 Tl ctr inactive | KCNQ1 pot spec inactive | KCNQ2 pot confirm 61 | Kir2-1 sel inactive | KCNQ2 W236L MoA inactive
CCc1cc2c(CN3CCN(Cc4ccccc4)CC3)cc(=O)oc2cc1O	none | Kir21 conf inh 74% | HEK293 ctr inactive
O=C(Nc1ccc(F)cc1)c1cnc(-c2ccccc2)nc1-c1ccccc1	none (no result: KCNQ2 pot)
O=C(c1ccc2ccccc2c1)N1CCCCC1	none
CC1CCCCN1C(=O)CSc1nc2cc3c(cc2c(=O)n1Cc1ccc2c(c1)OCO2)OCO3 (stereo not given)	none (no result: KCNQ2 pot)
O=C(CCN1CCCCC1)c1ccc2c(c1)OCCO2	none (no result: KCNQ2 pot)
CC1(O)c2ccccc2C(=O)N1Cc1ccccc1 (stereo not given)	none
CCCCc1nc(SCC(=O)N2CCCCC2)c2c(=O)n(C)c(=O)n(C)c2n1	KCNQ2 pot 26.4 | Kir21 conf inh inactive | HEK293 ctr inactive | CHO-K1 Tl ctr inactive | KCNQ1 pot spec inactive | KCNQ2 pot confirm 100.5 | Kir2-1 sel inactive | KCNQ2 W236L MoA inactive
COc1ccc(S(=O)(=O)N2CCN(C)CC2)cc1C(=O)Nc1ccccc1	none (no result: KCNQ2 pot)
Cc1cc(C)n(-c2nc(SCCN(C)C)c3c4c(sc3n2)CCCC4)n1	KCNQ2 block -8.89 | KCNQ2 block conf -30.0% | KCNQ1 spec -31.0% | CHO Tl ctr inactive | KCNQ2 patch conf inactive | Kir21 conf inh inactive | HEK293 ctr inactive
c1ccc(Cc2nc3ccccc3n2Cc2ccccc2)cc1	KCNQ2 block -8.06 | KCNQ2 block conf -46.0% | KCNQ1 spec -44.5% | CHO Tl ctr -36.5% | KCNQ2 patch conf inactive | Kir21 conf inh 64.0% | HEK293 ctr 77.0%
CC/C(=N/NC(=O)c1ccc2c(c1)OCO2)c1ccccc1O	KCNQ2 pot 7.9 | Kir21 conf inh inactive | HEK293 ctr inactive | CHO-K1 Tl ctr inactive | KCNQ1 pot spec inactive | KCNQ2 pot confirm 16 | Kir2-1 sel inactive | KCNQ2 W236L MoA inactive
CC[C@@H](C)[C@H](CNC)NC[C@@H](Cc1cccc2ccccc12)NCCc1cccc(C(F)(F)F)c1	KCNQ2 block -8.5 | KCNQ2 block conf -29% | KCNQ1 spec inactive | CHO Tl ctr inactive | KCNQ2 patch conf inactive | Kir21 conf inh 22% | HEK293 ctr inactive
CCN(CC)S(=O)(=O)c1ccc(N2CCOCC2)c(NC(=O)c2ccccc2F)c1	none (no result: KCNQ2 pot)
CCc1ccc(O)c(CNCCNCc2cc(CC)ccc2O)c1	none | Kir21 conf inh 50% | HEK293 ctr inactive
O=C(Nc1ncc2c(n1)-c1ccccc1CC2)c1ccccc1	KCNQ2 pot 8.5 | Kir21 conf inh inactive | HEK293 ctr 73% | CHO-K1 Tl ctr inactive | KCNQ1 pot spec 73 | KCNQ2 pot confirm 17 | Kir2-1 sel inactive | KCNQ2 W236L MoA inactive
Cc1cccc(CC(=O)NC2CCCCCC2)c1	KCNQ2 pot 6.7 | Kir21 conf inh inactive | HEK293 ctr inactive | CHO-K1 Tl ctr inactive | KCNQ1 pot spec inactive | KCNQ2 pot confirm 11 | Kir2-1 sel inactive | KCNQ2 W236L MoA inactive
CC(=O)Nc1cccc(NC(=O)c2cc(-c3cccnc3)nc3ccc(Br)cc23)c1	none (no result: KCNQ2 pot)
COc1ccc(-c2csc(NC(=S)NC(=O)c3cc4ccccc4o3)n2)cc1Br	none
CC(=O)/C(=N\Nc1ccccc1)Sc1cccc2cccnc12	none (no result: KCNQ2 pot)
CCc1cccc2c1Sc1ccccc1CC2N1CCNCC1 (stereo not given)	none (no result: KCNQ2 pot)
CCCn1c(NCc2c[nH]c3ccccc23)nc2ccccc21	KCNQ2 block -7.94 | KCNQ2 block conf -27.5% | KCNQ1 spec inactive | CHO Tl ctr inactive | KCNQ2 patch conf active | Kir21 conf inh 42.5% | HEK293 ctr inactive
CS(=O)(=O)N(Cc1ccccc1)c1ccc(C(=O)Nc2ccc(C(N)=O)cc2)cc1	none (no result: KCNQ2 pot) | Kir21 conf inh inactive | HEK293 ctr inactive
CC(=O)c1ccc(N(CC(=O)NC2CCCC2)C(=O)CCC(=O)Nc2cc(C)on2)cc1	none (no result: KCNQ2 pot)
c1ccc(-c2csc3ncnc(N4CCc5ccccc5C4)c23)cc1	none (no result: KCNQ2 pot) | Kir21 conf inh inactive | HEK293 ctr inactive
CN(CC(=O)Nc1ccccc1Br)C(=O)CCSc1ccc(F)cc1	none (no result: KCNQ2 pot)
COc1ccc(O)c(C(=O)c2cc(C(=O)NCCc3ccccc3)c(=O)n(CCc3ccccc3)c2)c1	none (no result: KCNQ2 pot)
O=C(C1CCCO1)N1CCN(c2ccccn2)CC1 (stereo not given)	none
CS(=O)(=O)N1CCN(c2ccc(NC(=S)NC(=O)c3cccs3)cc2)CC1	none (no result: KCNQ2 pot)
Cc1ccc(O)c(/C=N/NC(=O)Cc2ccc(Cl)cc2)c1	KCNQ2 pot 5.3 | Kir21 conf inh inactive | HEK293 ctr inactive | CHO-K1 Tl ctr inactive | KCNQ1 pot spec 43 | KCNQ2 pot confirm inactive | Kir2-1 sel inactive
CCN1CCN(C(=O)C(C)Nc2ccc(OC)cc2OC)CC1 (stereo not given)	none (no result: KCNQ2 pot)
Cc1nc(Nc2ccc(Cl)cc2)c(C#N)c(=O)[nH]1	none
COc1cc(NS(=O)(=O)c2ccc(NC(=S)NC(=O)c3ccc(F)c(F)c3)cc2)nc(OC)n1	none
COc1cc(OC)c(OC)cc1CN(C)CC1CCCN(CCc2ccccc2F)C1 (stereo not given)	none
